Source: PubChem BioAssay (Broad Institute)
RAD54 branch = RAD54 (human) branch migration inhibition. RAD54 Holliday junction branch migration, FAM/BHQ fluorescence. Q92698. hit rate 0.14% among 360,000. inhibition, % at 10.4 µM;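 active means mean normalized replicate activity at least 40 and at least half of replicates scoring 40 or more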;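 further: inhibitors cause a drop in the FAM fluorescence signal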
CFTR F508del cor = correctors of CFTR F508del function in bronchial epithelial cells. CFBE cells, YFP halide quenching; stimulated with forskolin plus potentiator P3; % fluorescence drop versus neutral controls. activity (quench increase), % at 7.58 µM. hit rate 0.36% among 350,000;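 active means mean added fluorescence quench of at least 8% versus neutral control, with both replicates also reaching 8%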;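 further: cells transiently co-express mutant CFTR-F508del with the halide-sensitive YFP; corrector assay measuring rescue of mutant channel to the surface after 24 h compound exposure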
RAD52 anneal inh = inhibitors of human RAD52 DNA annealing; recombinant RAD52 DNA annealing, FRET fluorescence; inhibition, % at 18.7 µM; hit rate 0.46% among 360,000; AID 651710;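 active means every replicate showing at least 50% inhibition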
Target sequence (P43351 whole entry, looked up): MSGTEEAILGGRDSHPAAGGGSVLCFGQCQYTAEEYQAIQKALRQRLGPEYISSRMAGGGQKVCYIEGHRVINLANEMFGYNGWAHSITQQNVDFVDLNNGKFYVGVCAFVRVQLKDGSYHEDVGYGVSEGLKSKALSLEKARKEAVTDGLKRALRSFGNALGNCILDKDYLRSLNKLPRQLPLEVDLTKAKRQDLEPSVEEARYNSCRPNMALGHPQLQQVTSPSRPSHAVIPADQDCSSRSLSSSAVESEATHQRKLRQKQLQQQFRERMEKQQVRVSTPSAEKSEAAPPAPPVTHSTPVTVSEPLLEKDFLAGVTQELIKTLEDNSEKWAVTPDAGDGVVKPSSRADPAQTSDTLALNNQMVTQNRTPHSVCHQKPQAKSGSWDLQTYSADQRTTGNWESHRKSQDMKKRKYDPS
dFosB act-1 = enhances mouse delta FosB homodimer DNA binding; P13346; purified delta FosB, TAMRA-CDK5 oligo fluorescence polarization; percent of positive-control signal above neutral wells; activation, % at 25 µM; hit rate 0.99% among 340,000;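 active means mean activation above about 17%, with every replicate also reaching it, limit read from the data, passing the limit was not always enough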
PvdQ inh = blocks Pseudomonas aeruginosa PvdQ acylase activity. inhibition, % at 10 µM. purified PvdQ acylase, fluorescence plate reader. hit rate 0.063% among 340,000; in the data active means inhibition above about 30%, passing the limit was not always enough
Glyco luc inh = blocks N-linked glycosylation in D54 reporter cells; D54 ERlucT glycosylation luciferase reporter, 24 h; percent of 100 nM tunicamycin response; reporter increase, % at 12.5 µM; hit rate 0.23% among 360,000; AID 588692;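 active means mean luciferase reporter signal, scaled so untreated is 0 and the glycosylation-blocking control 100, at or above a set limit in every replicate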;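 further: luciferase carries N-glycosylation sites so blocking glycosylation raises the light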
dFosB act-2 = activators of mouse delta FosB homodimer DNA binding; activation, % at 24.9 µM; purified delta FosB, TAMRA-CDK5 oligo fluorescence polarization; normalised: neutral wells 0, positive control 100; 2,400 tested, under 10 active; AID 588690; shares compounds with dFosB act-1;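 active means highest replicate activation at or above 34% and every replicate reaching that threshold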;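 further: higher polarization means more probe DNA bound by delta FosB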
A number is an active result; n = inactive; u = inconclusive; x = not tested or not shown; ! = not active in a repeat. Hits are enriched below; roughly 1.5% of the tested compounds scored in any of these assays.

SMILES | RAD54 branch | CFTR F508del cor | RAD52 anneal inh | dFosB act-1 | PvdQ inh | Glyco luc inh | dFosB act-2
O=C(COC(=O)CNC(=O)c1ccc(Br)cc1)Nc1nnc(-c2ccccc2)o1 | n | n | n | 20 | n | n | n
COc1ccc(Cn2c(=S)[nH]c3cc(C(=O)NCc4cccnc4)ccc3c2=O)cc1 | x | n | n | 24 | n | n | n
Nc1nc(CN2CCc3ccccc3C2)nc(Nc2ccccc2)n1 | n | x | x | 26.6 | n | n | n
CCCn1c(=S)[nH]c2cc(C(=O)N3CCc4ccccc43)ccc2c1=O | n | x | x | 50 | n | n | n
CC(=O)Nc1ccc(/C=C/c2nc(-c3ccccc3O)n[nH]2)cc1 | n | n | n | 24 | n | n | n
O=C(Nc1cccc2c1CCCC2)C1CCCN(S(=O)(=O)c2cccc3nonc23)C1 (stereo unspecified) | x | x | x | 24 | n | n | n
CC1CC(C)CN(C(=O)Cn2c(SCC(=O)N3CCc4ccccc4C3)nc3ccccc32)C1 (stereo unspecified) | n | x | x | 24 | n | n | n
CCOc1cc(/C=N/Nc2nc3ccccc3[nH]2)cc(Br)c1OCC(=O)N(C)C | n | n | n | 22.2 | n | n | n
CO[C@@H]1CN(C)C(=O)c2ccc(NC(=O)C3CCCCC3)cc2OC[C@H](C)NC[C@@H]1C | n | n | n | x | x | x | x
Cc1ccccc1S(=O)(=O)N1C[C@@H]2N[C@H](C1)C2c1ccc(-c2ccc(C(=O)N(C)C)cc2)cc1 (stereo partly specified) | x | n | n | x | x | x | x
Cc1ccc(NC(=O)CSc2nnnn2-c2ccc3c(c2)OCO3)cc1C | n | x | x | 40.4 | n | n | n
O=[N+]([O-])c1cc2c(cc1/C=N\NS(=O)(=O)c1ccccc1)OCO2 | n | x | x | n | n | n | x
O=[N+]([O-])c1ccc(Sc2cccc[n+]2[O-])c2nonc12 | x | 45.1 | n | n | n | n | x
COc1ccc(C(=O)N2C(=O)c3ccc(N)cc3C2=O)cc1 | x | n | n | 49 | n | n | n
COc1cccc(S(=O)(=O)N[C@H]2C=C[C@H](CC(=O)NCc3ccncc3)O[C@H]2CO)c1 | x | n | n | x | x | x | x
C[C@H]1CN([C@@H](C)CO)C(=O)Cc2cc(NS(=O)(=O)c3ccccc3)ccc2O[C@@H]1CN(C)C | n | n | n | x | x | x | x
CS(=O)(=O)N1CCN(CCN2C(=O)c3cccc4cccc(c34)C2=O)CC1 | x | n | n | n | n | n | x
NC(=O)c1cccc(-c2ccnc3c2CC(C(=O)NCc2ccco2)O3)c1 (stereo unspecified) | n | n | n | x | x | n | x
C/C=C/c1cnc2c(c1)C(=O)N([C@@H](C)CO)C[C@@H](C)[C@H](CN(C)S(=O)(=O)c1ccc(F)cc1)O2 | n | n | n | x | x | x | x
CC(=O)c1cn(CC(=O)NCc2ccc3c(c2)OCO3)c2ccccc12 | n | x | x | n | n | n | x
COc1ccc(/C=C/C(=O)Oc2ccc(/C=N/NC(=O)c3ccncc3)cc2)cc1 | n | n | n | 22.3 | n | n | n
CCC(CC)C(=O)Nc1cccc(S(=O)(=O)c2cccc(NC(=O)C(CC)CC)c2)c1 | n | x | x | 17 | n | n | n
CC1CCC2(CC1)NC(=O)N(CC(=O)Nc1cccc(S(=O)(=O)N(C)c3ccccc3)c1)C2=O (stereo unspecified) | n | x | n | x | x | n | x
Cc1ccc(-c2cc(C(=O)Nc3ccc(S(=O)(=O)N4CC(C)OC(C)C4)cc3)[nH]n2)c(O)c1 (stereo unspecified) | x | n | n | 42 | n | n | n
COc1ccc2c3c(n(C)c2c1)[C@@H](CO)NCC31CN(Cc2ccc(Cl)cc2)C1 | x | n | x | x | x | x | x
SMILES | RAD54 branch | CFTR F508del cor | RAD52 anneal inh | dFosB act-1 | PvdQ inh | Glyco luc inh | dFosB act-2
O=C(Cn1cc(C(=O)C2CC2)c2ccccc21)NCc1ccc2c(c1)OCO2 | n | x | x | 22 | n | n | n
O=C(CNC(=O)c1cccc(Br)c1)N/N=C/c1ccc2c(c1)OCO2 | n | n | n | 18 | n | n | n
CCc1cc2ccc(C)cc2nc1SCC(=O)Nc1cc(C)on1 | x | n | n | n | n | n | x
CCC1(C)Cc2ccccc2-c2[nH]c(=S)[nH]c(=O)c21 (stereo unspecified) | n | n | n | n | n | n | x
COc1ccc(/C=N/Nc2nc(Nc3ccccc3)nc(N3CCCC3)n2)cc1[N+](=O)[O-] | n | n | n | 62.0 | n | n | u
CC(C)CC#Cc1ccc([C@H]2[C@@H](CO)N3C(=O)CN(C(=O)Nc4cc(F)ccc4F)C[C@H]23)cc1 | x | n | n | x | x | x | x
O=C(CSc1nc(-c2cccs2)cc(C(F)(F)F)n1)NCc1ccccc1 | n | x | x | 22 | n | n | n
Cc1noc(C)c1NC(=O)N[C@@H]1C=C[C@H](CC(=O)NCc2ccc(Cl)c(Cl)c2)O[C@H]1CO | n | n | n | x | x | x | x
COc1ccc(Cn2c(SCc3ccccc3C)nc3cc(OC)c(OC)cc3c2=N)cc1 | n | x | x | 45 | n | n | n
CC(=O)N1CC2(C1)[C@H](c1ccc(-c3ccccc3C)cc1)[C@@H](CO)N2C(=O)CC1CC1 | x | n | n | x | x | x | x
Cc1ccc(Cn2c(CCNc3nc(-c4ccc(C)cc4)cs3)nc3cc(C(=O)NCCCO)ccc32)cc1 | n | n | n | 23 | n | n | n
COc1cccc(-c2sc3ccccc3c2-c2ccc(OCCN3CCCCC3)cc2)c1 | n | x | x | 34 | n | n | n
COc1ccccc1Nc1cc2cc(Br)ccc2c(=O)[nH]1 | n | n | n | n | n | n | x
O=[N+]([O-])c1ccc(/C=N/Nc2nc(NCc3ccccc3)nc(N3CCOCC3)n2)cc1 | x | n | n | 27.1 | n | n | n
COc1cccc(C(=O)NCc2nnc(SCC(=O)Nc3nccs3)n2-c2ccccc2)c1 | n | n | n | 28 | n | n | n
COc1ccc(-c2nnc(SCC(=O)Nc3ccccc3OC)o2)cc1 | n | n | n | n | n | n | x
Cc1ccccc1NC(=O)Cc1nc(COC(=O)c2cc([N+](=O)[O-])ccc2N)cs1 | n | n | n | 27 | n | n | n
CC(C)NC(=O)Nc1ccc2c(c1)CC(=O)N([C@H](C)CO)C[C@H](C)[C@H](CN(C)C(=O)Nc1ccc(F)cc1)O2 | n | n | n | x | x | x | x
COc1ccc(-n2nnnc2SCC(=O)c2ccc3c(c2)OCCO3)cc1 | n | x | x | 22.6 | n | n | n
COc1ccc(NC(=O)N(C)C[C@@H]2OCCCC[C@@H](C)Oc3ccc(NS(=O)(=O)c4c(C)noc4C)cc3C(=O)N([C@H](C)CO)C[C@H]2C)cc1 | n | n | x | x | x | x | x
